From PubChem BioAssay AID1159580 (chemical genetic matrix, 2015)
Where “and” joins values, the source holds several entries; their conditions need not be identical. Identical values can stand only once. Hit rate of the full screen: of about 5,500 compounds, about 2,000 (36%) were called active. About 18% were inconclusive and are not listed. Rule as the data show it: active = normalized growth mostly below about 0.91 (no sharp cut-off); inconclusive = no clear call, values can overlap the other calls; inactive = mostly above about 0.92. The list shows a part of the results.

Experiment: chemical genetic growth profiling, strain panel (AID 1159580);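 also: tested at 20 µM; growth read once vehicle control cultures reached saturation at 30 °C; 1 = growth at the plate median or of vehicle wells; lower values mean less growth of the strain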
Details: growth OD

Measured: normalized growth

NC(N)=NC(N)=Nc1ccccc1
inactive: S. cerevisiae deletion strains, locus YJR066W, strain TOR1, active compounds read low 0.931 | S. cerevisiae deletion strains, locus YKL009W, strain mrt4, active compounds read low 0.998 | S. cerevisiae deletion strains, locus YKL068W, active compounds read low 0.996 | S. cerevisiae deletion strains, locus YKL085W, strain MDH1 (second series), active compounds read low 1 | S. cerevisiae deletion strains, locus YKL085W, strain MDH1, active compounds read low 1 | S. cerevisiae deletion strains, locus YKL160W, strain elf1, active compounds read low 0.991 | S. cerevisiae deletion strains, locus YKL190W, strain CNB1, active compounds read low 1 | S. cerevisiae deletion strains, locus YKR001C, strain vps1, active compounds read low 0.994 | S. cerevisiae deletion strains, locus YKR026C, strain gcn3, active compounds read low 1 | S. cerevisiae deletion strains, locus YKR091W, strain srl3, active compounds read low 0.994 | S. cerevisiae deletion strains, locus YLL001W, strain dnm1, active compounds read low 0.982 | S. cerevisiae deletion strains, locus YLL026W, active compounds read low 1 | S. cerevisiae deletion strains, locus YLL041C, strain sdh2, active compounds read low 1 | S. cerevisiae deletion strains, locus YLR027C, strain aat2, active compounds read low 1 | S. cerevisiae deletion strains, locus YLR039C, strain RIC1, active compounds read low 1.05 | S. cerevisiae deletion strains, locus YLR058C, strain SHM2, active compounds read low 1.02 | S. cerevisiae deletion strains, locus YLR102C, strain apc9, active compounds read low 0.994 | S. cerevisiae deletion strains, locus YLR113W, strain HOG1, active compounds read low 0.988 | S. cerevisiae deletion strains, locus YLR221C, strain rsa3, active compounds read low 1 | S. cerevisiae deletion strains, locus YLR258W, strain gsy2, active compounds read low 0.988 | S. cerevisiae deletion strains, locus YLR262C, strain YPT6 (second series), active compounds read low 0.985 | S. cerevisiae deletion strains, locus YLR262C, strain YPT6, active compounds read low 1.05 | S. cerevisiae deletion strains, locus YLR268W, strain sec22, active compounds read low 0.997 | S. cerevisiae deletion strains, locus YLR320W, strain mms22, active compounds read low 0.993 | S. cerevisiae deletion strains, locus YLR330W, strain CHS5, active compounds read low 1.01 | S. cerevisiae deletion strains, locus YLR342W, strain FKS1 (second series), active compounds read low 1.02 | S. cerevisiae deletion strains, locus YLR342W, strain FKS1, active compounds read low 1 | S. cerevisiae deletion strains, locus YLR357W, strain rsc2, active compounds read low 0.998 | S. cerevisiae deletion strains, locus YLR370C, strain arc18, active compounds read low 1.01 | S. cerevisiae deletion strains, locus YLR371W, strain rom2, active compounds read low 0.986 | S. cerevisiae deletion strains, locus YLR384C, strain iki3, active compounds read low 0.999 | S. cerevisiae deletion strains, locus YLR418C, strain cdc73, active compounds read low 0.951 | S. cerevisiae deletion strains, locus YML016C, strain PPZ1, active compounds read low 1.02 | S. cerevisiae deletion strains, locus YML032C, strain rad52, active compounds read low 0.991 | S. cerevisiae deletion strains, locus YML120C, strain ndi1, active compounds read low 0.995 | S. cerevisiae deletion strains, locus YML124C, strain tub3, active compounds read low 0.991 | S. cerevisiae deletion strains, locus YMR058W, strain fet3, active compounds read low 1 | S. cerevisiae deletion strains, locus YMR078C, strain ctf18, active compounds read low 0.998 | S. cerevisiae deletion strains, locus YMR125W, strain sto1, active compounds read low 0.982 | S. cerevisiae deletion strains, locus YMR129W, active compounds read low 0.996 | S. cerevisiae deletion strains, locus YMR205C, strain PFK2, active compounds read low 1.01 | S. cerevisiae deletion strains, locus YMR223W, strain ubp8, active compounds read low 0.99 | S. cerevisiae deletion strains, locus YMR231W, strain pep5, active compounds read low 0.994 | S. cerevisiae deletion strains, locus YMR263W, strain SAP30, active compounds read low 0.993 | S. cerevisiae deletion strains, locus YMR307W, strain GAS1, active compounds read low 1.04 and 0.978 | S. cerevisiae deletion strains, locus YNL067W, strain RPL9B, active compounds read low 1.03 | S. cerevisiae deletion strains, locus YNL071W, strain lat1, active compounds read low 1.01 | S. cerevisiae deletion strains, locus YNL128W, strain TEP1, active compounds read low 1.01 and 1.02 | S. cerevisiae deletion strains, locus YNL175C, strain NOP13, active compounds read low 1.02 | S. cerevisiae deletion strains, locus YNL183C, strain NPR1, active compounds read low 0.923 | S. cerevisiae deletion strains, locus YNL197C, strain WHI3, active compounds read low 1.02 | S. cerevisiae deletion strains, locus YNL209W, strain ssb2, active compounds read low 1 | S. cerevisiae deletion strains, locus YNL224C, strain SQS1, active compounds read low 0.998 | S. cerevisiae deletion strains, locus YNL233W, strain BNI4, active compounds read low 1.02 | S. cerevisiae deletion strains, locus YNL248C, strain rpa49, active compounds read low 0.998 | S. cerevisiae deletion strains, locus YNL250W, strain rad50, active compounds read low 0.992 | S. cerevisiae deletion strains, locus YNL271C, strain bni1, active compounds read low 0.994 | S. cerevisiae deletion strains, locus YNL298W, strain CLA4, active compounds read low 0.993 | S. cerevisiae deletion strains, locus YNL307C, strain MCK1, active compounds read low 1 | S. cerevisiae deletion strains, locus YNL322C, strain KRE1 (second series), active compounds read low 1 | S. cerevisiae deletion strains, locus YNL322C, strain KRE1, active compounds read low 1 | S. cerevisiae deletion strains, locus YNR049C, strain mso1, active compounds read low 1.01 | S. cerevisiae deletion strains, locus YNR052C, strain pop2, active compounds read low 0.991 | S. cerevisiae deletion strains, locus YOL006C, strain TOP1, active compounds read low 1.03 | S. cerevisiae deletion strains, locus YOL012C, strain htz1 1.06 | S. cerevisiae deletion strains, locus YOL147C, strain pex11, active compounds read low 0.991 | S. cerevisiae deletion strains, locus YOR001W, strain rrp6, active compounds read low 0.989 | S. cerevisiae deletion strains, locus YOR061W, strain CKA2, active compounds read low 1.01 | S. cerevisiae deletion strains, locus YOR069W, strain VPS5, active compounds read low 1.01 | S. cerevisiae deletion strains, locus YOR070C, strain gyp1, active compounds read low 1 | S. cerevisiae deletion strains, locus YOR080W, strain dia2, active compounds read low 0.98 | S. cerevisiae deletion strains, locus YOR083W, strain WHI5 (second series), active compounds read low 1.02 | S. cerevisiae deletion strains, locus YOR083W, strain WHI5, active compounds read low 0.996 | S. cerevisiae deletion strains, locus YOR106W, strain vam3, active compounds read low 1 | S. cerevisiae deletion strains, locus YOR136W, strain idh2, active compounds read low 0.995 | S. cerevisiae deletion strains, locus YOR144C, strain elg1, active compounds read low 0.994 | S. cerevisiae deletion strains, locus YOR184W, strain ser1, active compounds read low 0.977 | S. cerevisiae deletion strains, locus YOR231W, strain MKK1, active compounds read low 1.01 | S. cerevisiae deletion strains, locus YOR265W, strain rbl2, active compounds read low 1.01 | S. cerevisiae deletion strains, locus YOR270C, strain vph1, active compounds read low 1.06 | S. cerevisiae deletion strains, locus YOR290C, strain snf2, active compounds read low 0.987 | S. cerevisiae deletion strains, locus YOR316C, strain cot1, active compounds read low 0.996 | S. cerevisiae deletion strains, locus YPL051W, strain arl3, active compounds read low 0.996 | S. cerevisiae deletion strains, locus YPL055C, strain LGE1, active compounds read low 0.993 | S. cerevisiae deletion strains, locus YPL078C, strain atp4, active compounds read low 1 | S. cerevisiae deletion strains, locus YPL106C, strain sse1, active compounds read low 0.955 | S. cerevisiae deletion strains, locus YPL240C, strain hsp82, active compounds read low 0.986 | S. cerevisiae deletion strains, locus YPL241C, strain CIN2, active compounds read low 1.01 | S. cerevisiae deletion strains, locus YPL256C, strain CLN2, active compounds read low 0.996 | S. cerevisiae deletion strains, locus YPR119W, strain clb2, active compounds read low 0.991 | S. cerevisiae deletion strains, locus YPR141C, strain kar3, active compounds read low 0.98 | S. cerevisiae deletion strains, locus YPR163C, strain tif3, active compounds read low 0.999 | S. cerevisiae deletion strains, locus YPR167C, strain met16, active compounds read low 0.996 | S. cerevisiae deletion strains, strain wtn01, active compounds read low 1 | S. cerevisiae strains, strain wild type, active compounds read low 1.01
